Screening results deposited in PubChem by National Center for Advancing Translational Sciences (NCATS).
Shown are actives, neighbours in structure and some others; about 3.9% of the full set was active somewhere.
VDR inh: vitamin D3 receptor (human) inhibition; VDR-SRC2-3 peptide fluorescence polarization, 2 h; actives 0.93% (n = 400,000); Potency, µM, inactives show max response, negative = inhibition, most hits filed as inhibitors; AID 504847; P11473; also: % is scaled to controls: 0 for no effect and ±100 for the full control effect
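The screen uses fluorescence polarization to detect compounds that interfere with recruitment of the SRC2-3 coactivator peptide to VDR; plates are read after 2 h at room temperature.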
BRCA1 expr act: activators of BRCA1 expression. actives 1.1% (n = 380,000). AID 624202. Potency, µM (series often up to 46.1 µM), for inactives: at the highest dose activation, usual class: activators. MCF7-BRCA1-FFLuc reporter, luminescence, 48 h; response scale: scaled: vehicle 0%, 10 µM genistein 100%; also: nearly all actives have a fitted effect of over 80% in size
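48 h compound treatment of MCF7-BRCA1-FFLuc cells (phenol-red free MEM, 37 °C), then 15 min with luciferase substrate and luminescence imaging.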
Tb PFK block: T. brucei PFK enzyme inhibition; T. brucei PFK, ADP-Glo luminescence; actives 0.17% (n = 330,000); Potency, µM (series often up to 57.5 µM), inactives show top-dose activity, negative = inhibition, actives largely listed as inhibitors; AID 485367;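 also: 0% = uninhibited 1x PFK enzyme wells and -100% = no-enzyme wells; nearly all actives have a fitted effect of over 60% in size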
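ADP-Glo luminescence quantified ADP after 45 min at room temperature, with 1.25 nM T. brucei PFK, 0.1 mM ATP and 0.5 mM fructose-6-phosphate in pH 8.0 TEA buffer. qHTS titrations up to 57 µM; curves classified by quality.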
PLK1 PBD inh: inhibitors of human PLK1 polo-box domain binding; actives 2.8% (n = 360,000); AID 720504; Potency, µM, without a hit: max response, negative = inhibition, usual class: inhibitors; Plk1 PBD binding of FITC phosphopeptide, fluorescence polarization; also: series mostly up to about 57 µM; % is scaled to controls: 0 for no effect and ±100 for the full control effect; nearly all actives have a fitted effect of over 65% in size
Target sequence (P53350 whole entry, looked up, the tested form may be a part): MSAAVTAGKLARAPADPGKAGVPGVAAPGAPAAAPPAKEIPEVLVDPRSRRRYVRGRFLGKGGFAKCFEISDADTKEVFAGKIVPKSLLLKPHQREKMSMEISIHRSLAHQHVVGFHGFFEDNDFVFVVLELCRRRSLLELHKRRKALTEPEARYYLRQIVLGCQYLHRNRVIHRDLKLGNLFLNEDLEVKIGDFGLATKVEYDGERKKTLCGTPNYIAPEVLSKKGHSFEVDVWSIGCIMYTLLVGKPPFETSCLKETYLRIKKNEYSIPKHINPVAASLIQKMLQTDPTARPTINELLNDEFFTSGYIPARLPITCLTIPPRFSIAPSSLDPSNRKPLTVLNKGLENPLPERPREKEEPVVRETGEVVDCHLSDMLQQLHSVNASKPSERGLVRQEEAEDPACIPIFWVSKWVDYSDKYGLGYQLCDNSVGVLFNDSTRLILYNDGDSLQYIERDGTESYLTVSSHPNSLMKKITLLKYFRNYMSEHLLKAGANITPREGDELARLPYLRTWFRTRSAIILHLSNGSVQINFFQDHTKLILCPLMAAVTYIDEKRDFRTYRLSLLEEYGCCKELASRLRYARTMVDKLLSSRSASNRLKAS
An asterisk follows results filed as active; ? = inconclusive; nt = not tested or not shown. Calls follow the shape of the dose curve; as a rule, active = well fitted curve in the direction sought with a large enough effect; inconclusive = small, poorly fitted or top-dose-only effect, or another doubt; inactive = no such curve, though single readings can be large; an effect the other way counts as inactive or inconclusive. Potency is read from the fitted curve at half-maximal effect.

SMILES	VDR inh	BRCA1 expr act	Tb PFK block	PLK1 PBD inh
CCCn1nnnc1NCc1c(Cl)cccc1Cl	11%	-1%	0%	5%
CCOC(=O)N1CCC2(CC1)OC(=O)C(C)=C2C(=O)NCc1ccccc1OC	3%	nt	nt	nt
CCc1ccc(C(=O)Nc2ccc3nc(C)ccc3c2)cc1	-1%	3.2µM*	-3%	7%
NNC(=O)c1[nH]c2ccc([N+](=O)[O-])cc2c1-c1ccccc1	79µM*	-66%	0%	-8%
COc1ccc(C(=S)Nc2ccc(C)cc2)cc1	?	?	-1%	21µM*
CCOc1ccc(CNc2ccc3c(c2)nc(C)n3C)cc1	10%	11µM*	4%	-7%
Fc1ccc(/C=N/Nc2nccnc2Cl)cc1	-2%	10µM*	-12%	4%
O=C(Nc1nc(-c2ccccn2)cs1)Nc1ccc(F)cc1F	?	-1%	-15%	4.7µM*
Cc1ccc(S(=O)(=O)/N=C(/NC(=S)Nc2ccccc2)c2ccccc2)cc1	-25%	?	4%	?
CCCCC(CC)C(=O)Nc1ccc(Nc2ccccc2)cc1 (centres undefined)	-1%	-47%	0%	-2%
CC(=O)Oc1ccc2nc(-c3ccco3)oc(=O)c2c1	?	1%	4%	27µM*
COc1ccc(N2CC(NC(=O)/C=C\c3ccc(OC)c(OC)c3)CC2=O)cc1 (centres undefined)	-5%	nt	nt	nt
COc1ccc(Cn2cc(CN3CCc4onc(-c5ccc(Br)cc5)c4C3=O)nn2)cc1	nt	nt	nt	4%
CC(C)c1ccc(S(=O)(=O)c2nnn3c2nc(NCCc2ccccc2)c2sccc23)cc1	6%	nt	nt	nt
CC(NC(=O)/C(C#N)=C/c1ccc([N+](=O)[O-])o1)c1ccccc1 (centres undefined)	25µM*	-106%	-18%	24µM*
COc1ccc(NC(=O)CSc2nc(-c3ccccc3)[nH]c2-c2ccccc2)cc1OC	11%	nt	nt	nt
O=C(CSc1cccc2cccnc12)OCC(=O)c1ccccc1	20µM*	15%	0%	21µM*
CCC(=O)N1CCc2cc(S(=O)(=O)NC(Cc3ccccc3)C(=O)Nc3ccccc3C)ccc21 (centres undefined)	-6%	nt	nt	nt
O=C(Nc1ccccc1)C(Cl)C(=O)c1ccccc1 (centres undefined)	?	30%	-4%	1.5µM*
Cn1c(CN2CCCC2)nc2cc(NC(=O)COc3ccc(Cl)cc3)ccc21	15%	-45%	-6%	0%
CO/N=C(\C(=O)N[C@@H]1C(=O)N2C(C(=O)[O-])=C(C[n+]3cccc4c3CCC4)CS[C@H]12)c1csc(N)n1	28µM*	nt	nt	nt
CC1=NN(C(N)=S)C(=O)C1N=Nc1c(Br)cc(Br)cc1Br (centres undefined)	?	9%	-3%	24µM*
Cc1cnc(C(=O)OCC(=O)Nc2sc3c(c2C#N)CCC3)cn1	14%	-13%	-9%	-16%
Cc1ccc(S(=O)(=O)N2CCC(C(=O)N(C)C3CCS(=O)(=O)C3)CC2)cc1 (centres undefined)	-13%	-4%	3%	6µM*
CC1=NN(c2ccc(C)cc2)C(=O)/C1=C\c1ccc(Br)s1	-21%	-38%	3%	-21%
SMILES	VDR inh	BRCA1 expr act	Tb PFK block	PLK1 PBD inh
CCOC(=O)c1c(C)[nH]c(C(=O)/C(C#N)=C/c2ccc(OC)c(OC)c2)c1C	-22%	7%	-1%	17µM*
O=C(COC(=O)c1ccccc1)NCC1CCCO1 (centres undefined)	9%	1%	-2%	-3%
Cc1ccc(C)c(N2CCN(S(=O)(=O)c3ccc4[nH]c5c(c4c3)CCCC5)CC2)c1	10%	nt	nt	nt
COc1ccc(Cc2nn3c(Cn4nnc5ccccc54)nnc3s2)cc1	?	-2%	-6%	21µM*
CN(C)c1c(Cl)cc(/C=C2\C=Cc3ccccc32)cc1Cl	nt	15%	nt	nt
COc1cc(/C=N/N2CCOCC2)ccc1OCc1ccc(Cl)cc1	-5%	2.2µM*	1%	0%
Cc1ccc(C(=O)/C=C/N(C)C)o1	-2%	-1%	-2%	-12%
Cc1c(CCC(=O)O)c(=O)oc2c(C)c3occ(-c4ccc(Cl)cc4)c3cc12	?	-19%	-22%	30µM*
CC(Oc1ccc(Cl)cc1Cl)C(=O)NCCCn1ccnc1 (centres undefined)	-12%	-14%	1%	24µM*
COC(=O)[C@]1(Sc2ccc(C)cc2)CC(=O)N[C@@H]1c1ccccc1	nt	1%	nt	1%
N#Cc1cccc(CS(=O)(=O)c2ccccc2)c1	-2%	nt	nt	nt
Fc1ccc(-c2nnc(CN3CCN(c4ccccn4)CC3)o2)cc1	-16%	nt	nt	nt
Fc1cccc(Cn2ccc(-c3ccc4c(c3)OCO4)n2)c1	-2%	10µM*	-3%	3%
COc1ccc(CN(Cc2ccccc2)C(=O)c2ccno2)cc1COc1ccc(NC(C)=O)cc1	-11%	21%	nt	nt
CCOC(=O)c1[nH]c2ccccc2c1NC(=O)c1ccccc1F	-20%	16%	nt	nt
Cc1[nH][nH]c(=O)c1C(c1ccc([N+](=O)[O-])cc1)c1c(C)[nH][nH]c1=O	?	5%	-14%	27µM*
Cc1ccc2c(c1)c1c(c(=O)n(-c3ccccc3)c(=O)n1Cc1ccccc1C)n2C	-4%	2%	nt	nt
Cc1ccc(-n2cc(-c3ccccc3)c3c(NC4CCCC4)ncnc32)cc1	7%	nt	nt	nt
CC(C)(C)N(NS(=O)(=O)c1ccc(F)cc1)c1ccccc1	45µM*	-9%	-17%	?
Cc1ccsc1/C=N/N=C/c1sccc1C	9%	2.2µM*	-16%	-3%
Cc1cc(NC(=O)c2ocnc2C)no1	?	29%	3%	24µM*
CCOC(=O)c1ccc(O)c(-n2cc3c(c2-c2ccccc2)c(=O)n(C)c(=O)n3C)c1	nt	0%	nt	-11%
CC(=O)N=c1nc(-c2ccccc2)n(-c2ccccc2)s1	-21%	-20%	nt	nt
Fc1ccc(NC(=S)NCc2ccc3c(c2)OCO3)cc1	0%	-2%	-5%	-2%
O=C(CSc1nc(-c2ccccc2)cs1)NCc1ccco1	0%	25%	-1%	-10%
SMILES	VDR inh	BRCA1 expr act	Tb PFK block	PLK1 PBD inh
Cc1ccc(CNC(=O)CSc2nc3c(sc4ccccc43)c(=O)n2CCCOC(C)C)cc1	-11%	nt	nt	nt
O=C(Nc1ccccc1)Nc1cc(S(=O)(=O)N2CCOCC2)ccc1N1CCCC1	-11%	-26%	-7%	21µM*
CN(C)C(=O)CSc1nc2cc(S(=O)(=O)N3CCOCC3)ccc2o1	?	-2%	-4%	21µM*
NC(=O)C[C@H](NC(=O)Cc1ccc(O)cc1O)C(=O)O	-6%	nt	nt	nt
N#CSCC(=O)c1cccc2ccccc12	?	-25%	-16%	11µM*
COc1ccc(CN/C(C)=C(/C#N)C(N)=O)cc1OC	?	3%	1%	27µM*
C/C=C(\C)C(=O)OC1[C@H](OC(C)=O)C2(CO)C(CC1(C)C)C1=CCC3C4(C)CCC(O[C@@H]5O[C@H](C(=O)O)[C@@H](O[C@@H]6O[C@H](CO)[C@@H](O)[C@H](O)[C@H]6O)[C@H](O)[C@H]5O[C@H]5O[C@H](CO)[C@@H](O)[C@H](O)[C@H]5O)[C@](C)(CO)C4CCC3(C)[C@]1(C)C[C@H]2O (some centres undefined)	?	-86%	nt	-26%
CCn1c(C)nc2cc(C(=O)NNC(=S)Nc3ccc(F)cc3)ccc21	13%	10µM*	2%	-5%
CC1=NN(c2ccccc2)C(=O)/C1=C/c1c(O)n(-c2ccc(F)c(Cl)c2)[nH]c1=O	-19%	?	-1%	27µM*
